Test results reported in PubChem BioAssay AID1079 (Emory University Molecular Libraries Screening Center, 2008).
Entries with a potency or affinity are not part of this list. Activity calls are given as the source filed them.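 How the source made its calls: active means fitted half-effect concentration IC50 at or below a set limit, with percent of control there 60 or less; inactive means the rest.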

Biological target: Estrogen receptor (Homo sapiens) (UniProt P03372)
Assay: blockers of SRC-3 recruitment to ERα – biochemical, ELISA, streptavidin-HRP readout, orthogonal assay, confirmation (AID 1079)

Estrogen receptor (Homo sapiens), sequence (P03372 whole entry, looked up): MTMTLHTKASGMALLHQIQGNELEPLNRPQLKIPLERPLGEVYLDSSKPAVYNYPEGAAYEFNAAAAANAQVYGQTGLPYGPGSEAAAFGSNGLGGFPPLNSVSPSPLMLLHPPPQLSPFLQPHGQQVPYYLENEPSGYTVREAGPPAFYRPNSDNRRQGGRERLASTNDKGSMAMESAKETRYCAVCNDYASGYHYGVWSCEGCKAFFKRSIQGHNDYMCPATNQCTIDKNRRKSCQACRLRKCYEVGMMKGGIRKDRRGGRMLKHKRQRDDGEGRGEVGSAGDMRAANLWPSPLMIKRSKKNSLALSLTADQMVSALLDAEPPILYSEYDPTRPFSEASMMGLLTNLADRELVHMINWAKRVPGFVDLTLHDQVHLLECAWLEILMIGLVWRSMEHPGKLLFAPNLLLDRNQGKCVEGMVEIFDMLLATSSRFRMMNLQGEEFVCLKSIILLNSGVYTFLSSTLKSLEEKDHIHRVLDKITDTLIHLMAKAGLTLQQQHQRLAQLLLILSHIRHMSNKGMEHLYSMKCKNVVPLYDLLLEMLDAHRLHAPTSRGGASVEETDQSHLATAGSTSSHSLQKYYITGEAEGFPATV

Structure (SMILES) | outcome
N#Cc1ccc(N2CCN(C(=O)CCCCCn3c(=S)[nH]c4ccccc4c3=O)CC2)cc1 | inactive
O=C(CCCCCCCn1c(=S)[nH]c2ccccc2c1=O)N1CCN(c2cccc(Cl)c2)CC1 | inactive
